# Experimental data from PubChem BioAssay.
# Values without a mark were called inactive. Active and inactive are the calls of the source.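 Rule for the calls: active = z-score of at least 1.8 in each of two replicates, scored against plate mean and spread of sample wells; inactive = the rest.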
# Assay: viability rescue of complex I mutant cybrids, primary screen, cell-based, galactose medium, ATP luminescence (AID 1645843);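 note: positive z means more ATP and so rescue of galactose-driven cybrid death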
# Conditions: complex I mutant cybrid cells, 72 h, active compounds read high
row,Compound,z-score
1,Cc1cc(C)c(CN[C@@H](C)C(C)C)c(C)c1CO,-0.51
2,COc1ccc(N2CCN(C(=O)Nc3nc(C)ns3)CC2(C)C)cc1,-0.445
3,COc1ccc(CNCC2COCCO2)cc1OC (centres undefined),3.29 (active)
4,CCC(CC)C(=O)N1CCC(n2cc(C(C)(C)O)nn2)CC1,0.875
5,O=C(Nc1cccc(-c2cncnc2)c1)c1ccc2c(c1)OCO2,-0.62
6,C=C1C2(C(=O)N3CCCC(C(=O)N4CCOCC4)C3)CCC(C2)C1(C)C (centres undefined),-0.555
7,CC(C)N(C)C(=O)c1cc(-c2cnc(C(C)(C)C)nc2)nc2cc(F)ccc12,-0.525
8,CCC(CC)(CCC#N)CNC1COC2(CCCC2)C1 (centres undefined),-0.555
9,CCC1(CC)CC1C(=O)N1CCC(n2cc(C3CC3)nn2)CC1 (centres undefined),-0.51
10,CCc1cc(-c2cccc(C)c2C)nc(N(C)C)n1,1.21
11,CC(C)CCC(C)N[C@H](CO)Cc1ccccc1 (some centres undefined),-0.5
12,CN1CCN(C(=O)c2ccc3c(c2)CCO3)CC1=O,0.07
13,COc1ccc(CC(=O)NCc2cccc(SC)c2)cc1,0.19
14,CC(=O)NCCC1CCN(C(=O)C(C)(C)Oc2cc(C)ccc2Cl)CC1,-0.545
15,CCn1cc(-c2cc(C(=O)N3CCCCCC3)c3cccc(C)c3n2)cn1,0.305
16,c1ccc(-c2nccn2Cc2nc(-c3ccccn3)no2)cc1,1.27
17,CC(C)n1cc(-c2cc(C(=O)N3CCC(C)(C)C3)c3ccc(F)cc3n2)cn1,0.14
18,CC(C)CN1CCC(CNCc2ccc(C#CC(C)(C)O)s2)CC1,-1.05
19,O=C1NCCN(C(=O)c2cccc(-c3ccccc3)c2)C1Cc1ccccc1 (centres undefined),2.37 (active)
20,COc1ccc(-c2ncnc3sc(C)c(C)c23)c(OC)c1,0.66

row,Compound,z-score
1,Cc1nnc(NC(=O)N2CCCN(c3ccncc3C)CC2)s1,-0.57
2,CC(C)c1nc(Cn2cnc3ccsc3c2=O)cs1,-0.55
3,COc1cc(Cl)ccc1C(=O)N1CCC(Cn2cc(C3CC3)nn2)CC1,-0.63
4,CC(CCN1CCC(Cn2cc(CCO)nn2)CC1)CC(C)(C)C (centres undefined),-0.27
5,OC[C@H](Cc1ccccc1)NC1CCCCCC1,-0.555
6,CCC(CC)(CCC#N)CNC1COC2(CCCCC2)C1 (centres undefined),-0.53
7,O=C(CN1CCOC1=O)NCCc1cccc(F)c1,-0.505
8,COc1cccc(CC(=O)NCc2ccc(Cl)s2)c1,-0.145
9,Cc1sc2ccccc2c1-c1ccn(CC(=O)Nc2ccnn2C(C)C)n1,-0.855
10,OCCCCCNc1nccc(-c2cnn(-c3ccc(F)cc3)c2)n1,-0.895
11,CCCC1CCCN1Cc1ccccc1OC1(C(=O)O)CCCC1 (centres undefined),-0.265
12,Cc1cc(Cl)cc2c(=O)n(C(C)Cn3cccn3)cnc12 (centres undefined),-0.45
13,CC(=O)c1c(C)nn(CC(=O)Nc2ccnn2C2CCCCC2)c1C,0.2
14,CC(C)c1ncc(-c2cc(C(=O)N3CCC(C)(C)C3)c3ccccc3n2)cn1,2.19 (active)
15,CC(C)(O)c1cn(C2CCN(C(=O)C3CC34CCCC4)CC2)nn1 (centres undefined),-0.475
16,CN(C)Cc1cn(CC2CCN(C(=O)CC3CCCCCC3)CC2)nn1,-0.47
17,COc1ccc2nc(Cn3cnc4sc(C)cc4c3=O)[nH]c2c1,0.395
18,CC(C)Cc1noc(C2C3CCC4C(CCC32)C4(Cl)Cl)n1 (centres undefined),-0.52
19,Cc1ccccc1N1CCCN(C(=O)CCC(C)C)CC1,3.28 (active)
